Assay results as given in PubChem BioAssay (NCATS).
Records with an inconclusive call do not appear. A call without a number means that no potency is given here. Calls of active or inactive are those of the source. The call rests on the fitted dose curve; in most records, active means well fitted curve in the direction sought with a large enough effect; inconclusive means small, poorly fitted or top-dose-only effect, or another doubt; inactive means no such curve, though single readings can be large; an effect the other way counts as inactive or inconclusive.

Molecular target: Rap guanine nucleotide exchange factor 3 (Homo sapiens) (UniProt O95398)
Sequence (O95398 whole entry, looked up): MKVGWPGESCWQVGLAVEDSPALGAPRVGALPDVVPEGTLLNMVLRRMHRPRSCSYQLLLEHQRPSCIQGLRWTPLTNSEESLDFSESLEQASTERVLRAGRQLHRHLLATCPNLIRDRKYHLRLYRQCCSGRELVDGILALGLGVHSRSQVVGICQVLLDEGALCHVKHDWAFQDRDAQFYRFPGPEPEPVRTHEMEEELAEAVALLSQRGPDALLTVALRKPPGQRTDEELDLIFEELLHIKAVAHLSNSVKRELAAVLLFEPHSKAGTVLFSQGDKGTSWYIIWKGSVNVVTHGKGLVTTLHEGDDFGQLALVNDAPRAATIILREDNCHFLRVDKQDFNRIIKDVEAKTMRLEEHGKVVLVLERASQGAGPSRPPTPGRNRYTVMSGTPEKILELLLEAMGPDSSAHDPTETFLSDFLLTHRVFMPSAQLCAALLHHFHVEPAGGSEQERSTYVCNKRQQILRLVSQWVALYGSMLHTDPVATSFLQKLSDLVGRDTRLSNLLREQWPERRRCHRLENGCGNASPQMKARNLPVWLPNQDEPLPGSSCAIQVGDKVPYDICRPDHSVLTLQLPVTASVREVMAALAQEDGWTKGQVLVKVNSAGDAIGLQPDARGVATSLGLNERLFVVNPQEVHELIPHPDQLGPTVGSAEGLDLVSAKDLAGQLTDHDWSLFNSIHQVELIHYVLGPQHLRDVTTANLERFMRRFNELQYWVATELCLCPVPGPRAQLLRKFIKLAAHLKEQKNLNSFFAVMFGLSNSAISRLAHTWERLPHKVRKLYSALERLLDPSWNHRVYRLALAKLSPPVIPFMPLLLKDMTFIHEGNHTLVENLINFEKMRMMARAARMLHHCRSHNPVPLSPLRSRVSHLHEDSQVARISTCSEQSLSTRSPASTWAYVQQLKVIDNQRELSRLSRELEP
Experiment: Confirmatory qHTS for antagonist of cAMP-regulated guanine nucleotide exchange factor 3 (EPAC1) (AID 1645880); further: nearly all actives have a fitted effect of over 55% in size
Conditions: EPAC1 Rap1B-BODIPY-GDP exchange, fluorescence; series mostly up to 115 µM
Procedure, shortened: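 Released BODIPY-GDP fluoresces less than Rap1-bound BODIPY-GDP; the signal is followed at 480/540 nm at 5-min intervals over 30 min, after 5 min at room temperature. Reactions contain 100 nM EPAC1, 250 nM RAP1B-BODIPY-GDP and 50 uM GDP; results are normalized to ATA and DMSO.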
Potency means the concentration at half of the fitted maximal effect.

Compound | Potency
COC(=O)c1c(OC)cc2c(c1C)Oc1c(Cl)c(OC(C)=O)c(Cl)c(C)c1C(=O)O2 | inactive
N#C/C(=C\c1ccc(O)c(O)c1)C(=O)NCCCCc1ccccc1 | 15.7 µM (active)
CC(=O)Oc1ccc2c(c1)CCC1C2CC[C@]2(C)C(OC(C)=O)CCC12 (stereo partly specified) | inactive
COc1ccc2c(c1)OCc1c-2oc2cc(OC)ccc12 | inactive
O=c1cc(-c2ccc(O)c(O)c2)oc2cc(OC3OC(CO)C(O)C(O)C3O)cc(O)c12 (stereo unspecified) | 7.03 µM (active)
CC1=CC2C(CC1=O)C(C)=CCC2C(C)C (stereo unspecified) | inactive
CC(=O)Oc1ccc2c(c1C(C)C)CCC1C(C)(C)CCC[C@@]21C (stereo partly specified) | inactive
COc1cc(C/C=C/c2ccccc2)c(OC)cc1O | inactive
COC(=O)CCCOc1ccc(Cl)cc1Cl | inactive
C#C[C@]1(OC(C)=O)CCC2C3CCC4=CC(=O)CCC4C3CC[C@]21C (stereo partly specified) | inactive
CCOC(=O)c1c(C)cc(OC)cc1O | inactive
CN(Cc1ccco1)c1nc(-c2ccccc2Cl)nc2ccccc12 | inactive
COc1cc(-c2coc3cc(OCc4ccccc4)c(OC)c(O)c3c2=O)cc(O)c1OC | inactive
CC(=O)OC1CC2C(C)(C)CCC(=O)[C@@]2(C)C2CC[C@@]3(C)C(c4ccoc4)OC(=O)C4OC43[C@]12C (stereo partly specified) | inactive
CC(=O)OC1CCC23CC1(C)CCC2C(C)(C)CC3OC(C)=O (stereo unspecified) | inactive
O=C(c1cccc(F)c1)N1CCC[C@@]2(CCN(C(c3ccccc3)c3ccccc3)C2)C1 | inactive

Compound | Potency
COc1ccc(-c2cc(=O)c3c(OC)c(OC)c(OC)c(OC)c3o2)cc1 | inactive
COc1ccc(-c2nc3cnc(Nc4cccc(OC)c4)nc3n(CCC#N)c2=O)cc1 | inactive
COc1ccc2c(c1)OCC(Cc1ccc(OC)c(OC(C)=O)c1)C2=O (stereo unspecified) | inactive
CC(=O)OC1CC[C@]2(C)C(CC(OC(C)=O)[C@@]3(C)C4=CC(=O)OC(c5ccoc5)[C@]4(C)CCC23)C1(C)C (stereo partly specified) | inactive
O=c1c(-c2ccccc2)coc2cc(O)cc(O)c12 | 44.4 µM (active)
COc1cccc(-c2nc(Nc3ccncc3)c3ccccc3n2)c1 | inactive
N[C@H](C(=O)O)C(O)C(O)C(O)CO (stereo partly specified) | inactive
NCC1OC(n2cnc3c(=O)[nH]c(N)nc32)C(O)C1O (stereo unspecified) | inactive
COc1ccccc1CNc1ncnc2ccc(-c3cccnc3)cc12 | inactive
CC1(C)C(O)CC[C@]2(C)C1CC[C@@]1(C)C2C(=O)C=C2[C@@H]3C[C@@](C)(C(=O)O)CC[C@@]3(C)CCC21C (stereo partly specified) | inactive
O=c1c(O)c(-c2ccc(O)c(O)c2)oc2c(OC3OC(CO)C(O)C(O)C3O)c(O)cc(O)c12 (stereo unspecified) | inactive
CC1(C)C=CC(=O)[C@]2(C)C1CC(=O)[C@]1(C)C2CC[C@@]2(C)C(c3ccoc3)OC(=O)C3OC321 (stereo partly specified) | inactive
O=C1CC[C@@]23/C=C/C(=O)NCCCCNCCCNC(=O)/C=C/c4ccc(c2c4)OC3C1 (stereo partly specified) | inactive
Nc1nc2n[nH]nc2c(=O)[nH]1 | inactive
CN(Cc1ccco1)c1nc(-c2cccc(C#N)c2)nc2ccccc12 | inactive
COc1ccc(C(=O)O)c(O)c1OC | inactive

Molecular target: Rap guanine nucleotide exchange factor 3 (Homo sapiens) (UniProt O95398)
Experiment: Confirmatory qHTS for agonist of cAMP-regulated guanine nucleotide exchange factor 3 (EPAC1) (AID 1645881); further: nearly all actives have a fitted effect of over 75% in size
Conditions: EPAC1 Rap1B BODIPY-GDP exchange fluorescence; series mostly up to 154 µM

Compound | Potency
COC(=O)c1c(OC)cc2c(c1C)Oc1c(Cl)c(OC(C)=O)c(Cl)c(C)c1C(=O)O2 | inactive
N#C/C(=C\c1ccc(O)c(O)c1)C(=O)NCCCCc1ccccc1 | inactive
CC(=O)Oc1ccc2c(c1)CCC1C2CC[C@]2(C)C(OC(C)=O)CCC12 (stereo partly specified) | inactive
COc1ccc2c(c1)OCc1c-2oc2cc(OC)ccc12 | inactive
O=c1cc(-c2ccc(O)c(O)c2)oc2cc(OC3OC(CO)C(O)C(O)C3O)cc(O)c12 (stereo unspecified) | inactive
Cc1ccccc1-c1ccc2ncnc(N(C)Cc3ccco3)c2c1 | inactive
CC1=CC2C(CC1=O)C(C)=CCC2C(C)C (stereo unspecified) | inactive
CC(=O)Oc1ccc2c(c1C(C)C)CCC1C(C)(C)CCC[C@@]21C (stereo partly specified) | inactive
COc1cc(C/C=C/c2ccccc2)c(OC)cc1O | inactive
COC(=O)CCCOc1ccc(Cl)cc1Cl | inactive
C#C[C@]1(OC(C)=O)CCC2C3CCC4=CC(=O)CCC4C3CC[C@]21C (stereo partly specified) | inactive
COC(=O)c1c(OC)cc2c(c1C)Oc1c(Cl)c(O)c(Cl)c(C)c1C(=O)O2 | inactive
CCOC(=O)c1c(C)cc(OC)cc1O | inactive
COc1cccc(-c2cncnc2NCc2ccc(OC)cc2OC)c1 | inactive
CC1(C)[C@@H](O)CC[C@]2(C)C3C(=O)C=C4C5C[C@@](C)(C(=O)O)CC[C@]5(C)CC[C@@]4(C)[C@]3(C)CC[C@@H]12 (stereo partly specified) | inactive
CN(Cc1ccco1)c1nc(-c2ccccc2Cl)nc2ccccc12 | inactive
COc1cc(-c2coc3cc(OCc4ccccc4)c(OC)c(O)c3c2=O)cc(O)c1OC | inactive
CC(=O)OC1CC2C(C)(C)CCC(=O)[C@@]2(C)C2CC[C@@]3(C)C(c4ccoc4)OC(=O)C4OC43[C@]12C (stereo partly specified) | inactive
CC(=O)OC1CCC23CC1(C)CCC2C(C)(C)CC3OC(C)=O (stereo unspecified) | inactive
O=C(c1cccc(F)c1)N1CCC[C@@]2(CCN(C(c3ccccc3)c3ccccc3)C2)C1 | inactive

Compound | Potency
COc1ccc2c(c1)[C@@]1(C)CCC[C@](C)(CO)C1CC2 (stereo partly specified) | inactive
O=C(O)c1cc(O)c2c(c1)C(=O)c1cc(O)cc(O)c1C2=O | inactive
COc1ccc(-c2cc(=O)c3c(OC)c(OC)c(OC)c(OC)c3o2)cc1 | inactive
COc1ccc(-c2nc3cnc(Nc4cccc(OC)c4)nc3n(CCC#N)c2=O)cc1 | 70.6 µM (active)
COc1ccc2c(c1)OCC(Cc1ccc(OC)c(OC(C)=O)c1)C2=O (stereo unspecified) | inactive
CC(=O)OC1CC[C@]2(C)C(CC(OC(C)=O)[C@@]3(C)C4=CC(=O)OC(c5ccoc5)[C@]4(C)CCC23)C1(C)C (stereo partly specified) | inactive
O=c1c(-c2ccccc2)coc2cc(O)cc(O)c12 | inactive
N[C@H](C(=O)O)C(O)C(O)C(O)CO (stereo partly specified) | inactive
NCC1OC(n2cnc3c(=O)[nH]c(N)nc32)C(O)C1O (stereo unspecified) | inactive
COc1ccccc1CNc1ncnc2ccc(-c3cccnc3)cc12 | inactive
CC1(C)C(O)CC[C@]2(C)C1CC[C@@]1(C)C2C(=O)C=C2[C@@H]3C[C@@](C)(C(=O)O)CC[C@@]3(C)CCC21C (stereo partly specified) | inactive
O=c1c(O)c(-c2ccc(O)c(O)c2)oc2c(OC3OC(CO)C(O)C(O)C3O)c(O)cc(O)c12 (stereo unspecified) | inactive
CC1(C)C=CC(=O)[C@]2(C)C1CC(=O)[C@]1(C)C2CC[C@@]2(C)C(c3ccoc3)OC(=O)C3OC321 (stereo partly specified) | inactive
COc1c(-c2ccc(O)c(O)c2)oc2cc(O)cc(O)c2c1=O | inactive
O=C1CC[C@@]23/C=C/C(=O)NCCCCNCCCNC(=O)/C=C/c4ccc(c2c4)OC3C1 (stereo partly specified) | inactive
COc1ccc2c(c1)OC/C(=C/c1ccc(O)c(O)c1)C2=O | inactive
Nc1nc2n[nH]nc2c(=O)[nH]1 | inactive
CN(Cc1ccco1)c1nc(-c2cccc(C#N)c2)nc2ccccc12 | inactive
COc1ccc(C(=O)O)c(O)c1OC | inactive
